Results published in PubChem BioAssay (EPA / NIEHS).
Values joined by “and” are separate entries in the source; they are usually repeats but may differ in a detail not shown here. Equal values may be shown once. Records with an inconclusive call do not appear. Some compounds were tested as several samples or in several runs, with calls that do not always agree. Active and inactive are the calls of the source. Rule for the calls, unless noted: active = hit-call score of the fitted dose curve at least 0.9, where 1 is the maximum; inactive = score below 0.9.

Legend:
[1] = CCTE_Shafer_MEA_acute_spike_number: CCTE's Neural Acute Assay for Total Number of Spikes, Shafer Lab (AID 2284008);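 for AC50: curve fitted for decrease in spike count so AC50 reflects inhibitors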
Method in brief: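 Cortical neurons from rat, matured to DIV 13 or 15 on microelectrode arrays, are recorded at 37 C before and during 40-min exposure to 0.03-40 uM compound. Wells need >/= 10 active electrodes.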

[2] = CCTE_Shafer_MEA_acute_firing_rate_mean: CCTE's Neural Acute Assay for Mean Firing Rate, Shafer Lab (AID 2284009);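 note: analyzed for loss of signal so actives lower firing rate relative to DMSO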
Method in brief: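 Read-out: well-mean spike rate (spikes/recording length/electrodes), % change from 40 min pre-dose baseline to 40 min with compound. Rat cortical cultures, DIV 13 or 15, 37 C; 0.03-40 uM; DMSO as negative control.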

[3] = CCTE_Harrill_HTTr_Viability_MCF7: CCTE's 6-hour Cell Viability Assessment for the High-Throughput Transcriptomics (HTTr) Platform, in MCF-7 cells cultured in DMEM + 10% fetal bovine serum, Harrill Lab (AID 2284010)
Method in brief: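 Membrane integrity was scored by high-content imaging of propidium iodide dye exclusion after a 6 h exposure across an eight-point dilution series. Data were fitted bidirectionally relative to DMSO as negative control and baseline.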

[4] = CCTE_Harrill_HTTr_Apoptosis_MCF7: CCTE's 6-hour Apoptosis Assessment for the High-Throughput Transcriptomics (HTTr) Platform, in MCF-7 cells cultured in DMEM + 10% fetal bovine serum, Harrill Lab (AID 2284011)
Method in brief: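 Cells are dosed with test chemicals at eight concentrations and imaged 6 hours later for caspase-3/7 activity using a green fluorogenic detection reagent. Activity is fitted in both directions against DMSO controls.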

[5] = CCTE_Shafer_MEA_acute_burst_number: CCTE's Neural Acute Assay for Single-Electrode Bursts, Shafer Lab (AID 2284013)
Method in brief: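 Rat cortical cultures, DIV 13/15; 40 min baseline, then 40 min with compound 0.03-40 uM, 37 C. Spikes: 300-5000 Hz band-pass, threshold 8x rms noise. Readout = % change in single-electrode bursts vs baseline, loss-of-signal fit.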

[6] = CCTE_Shafer_MEA_acute_burst_duration_mean: CCTE's Neural Acute Assay for Mean Burst Duration, Shafer Lab (AID 2284014);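 note: hits are decreases in mean burst duration relative to DMSO controls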
Method in brief: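 Primary rat cortical neurons on 16-electrode MEA wells, treated on DIV 13 or 15 with compound (0.03-40 uM; ≥3 wells each). 40-min baseline and 40-min exposure recordings at 37 C; percent change in mean burst duration per well versus DMSO.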

[7] = CCTE_Shafer_MEA_acute_per_burst_spike_number_mean: CCTE's Neural Acute Assay for Average Number of Spikes Per Burst, Shafer Lab (AID 2284015);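 note: hits are decreases in mean spikes per burst versus baseline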
Method in brief: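 Percent change in mean spikes per single-electrode burst is compared between a 40 min baseline and a 40 min recording with compound (0.03-40 uM). Cultures were rat cortical neurons on MEA plates at DIV 13 or 15, recorded at 37 C, with DMSO as the negative control.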

[8] = CCTE_Shafer_MEA_acute_interburst_interval_mean: CCTE's Neural Acute Assay for Mean Interburst Interval, Shafer Lab (AID 2284016);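 note: percent change of mean interburst interval versus each well's own pre-dose baseline; curves fitted for decrease in interburst interval relative to DMSO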
Method in brief: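 Percent change in mean single-electrode interburst interval was calculated per well from 40 min recordings before and after compound (0.03-40 uM). Recordings were made at 37 C on rat cortical cultures at DIV 13 or 15, with spikes detected at 8x rms threshold.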

[9] = CCTE_Shafer_MEA_acute_burst_percentage_mean: CCTE's Neural Acute Assay for Percentage of Spikes in a Burst, Shafer Lab (AID 2284017);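 for AC50: curve fitted for loss of signal so potency reflects decreased burst percentage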
Method in brief: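 Well-level mean burst percentage from a 40-min recording after compound (0.03-40 uM) expressed as percent change from a 40-min baseline at 37C. Cultures: primary rat cortical neurons on MEA, dosed on DIV 13 or 15; fitted downward relative to DMSO.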

[10] = CCTE_Shafer_MEA_acute_burst_percentage_std: CCTE's Neural Acute Assay for Standard Deviation of Burst Percentage, Shafer Lab (AID 2284018);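 note: fitted in the negative direction so actives lower burst percentage SD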
Method in brief: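 Primary rat cortical neurons on 16-electrode MEA wells were recorded 40 min at baseline (DIV 13 or 15), then 40 min after compound (0.03-40 uM), at 37 C. Well value is SD across electrodes of spikes-in-bursts/total spikes; endpoint is percent change, DMSO-referenced.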

[11] = CCTE_Shafer_MEA_acute_per_network_burst_electrodes_number_mean: CCTE's Neural Acute Assay for Mean Number of Electrodes in a Network Burst, Shafer Lab (AID 2284021);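 note: curves fitted for decreases only so hits reduce electrodes per burst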
Method in brief: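 Cultures of rat cortex neurons were exposed on DIV 13 or 15 to compounds at 0.03-40 uM in at least three wells each. Activity over 40 min before and 40 min after exposure at 37 C gave the percent change in electrodes per network burst.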

[12] = CCTE_Shafer_MEA_acute_cross_correlation_area: CCTE's Neural Acute Assay for Area of Cross Correlation, Shafer Lab (AID 2284024);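 note: area under pooled inter-electrode spike cross-correlation near zero lag as percent change from own baseline; curves fitted for loss of cross-correlation area so actives lower synchrony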
Method in brief: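 Acute exposure of mature rat cortical networks (day 13 or 15 post-plating) to 0.03-40 uM compound. Spontaneous spiking on MEA, 40 min pre- and post-dose at 37 C.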

[13] = CCTE_Shafer_MEA_acute_synchrony_index: CCTE's Neural Acute Assay for Synchrony, Shafer Lab (AID 2284027);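 note: network synchrony index of spontaneous spiking in primary rat cortical neurons on MEAs; fitted for loss of signal so actives lower synchrony relative to DMSO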
Method in brief: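 Primary rat cortical neurons on 16-electrode MEA wells were recorded 40 min at baseline (DIV 13 or 15) and 40 min after compound (0.03-40 uM) at 37 C. Synchrony index (0-1) expressed as percent change from baseline, versus DMSO.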

[14] = target: Estrogen receptor (Homo sapiens) (UniProt P03372); assay: CCTE_Deisenroth_AIME_384WELL_LUC_Active: CCTE's 384-well Estrogen Receptor Transactivation Assay with AIME metabolic competence (ERTA luciferase; metabolism positive), Deisenroth Lab (AID 2284030; active = hit-call score of the fitted dose curve at least 0.9, where 1 is the maximum)
Chain of Estrogen receptor (Homo sapiens) (P03372 whole entry, looked up): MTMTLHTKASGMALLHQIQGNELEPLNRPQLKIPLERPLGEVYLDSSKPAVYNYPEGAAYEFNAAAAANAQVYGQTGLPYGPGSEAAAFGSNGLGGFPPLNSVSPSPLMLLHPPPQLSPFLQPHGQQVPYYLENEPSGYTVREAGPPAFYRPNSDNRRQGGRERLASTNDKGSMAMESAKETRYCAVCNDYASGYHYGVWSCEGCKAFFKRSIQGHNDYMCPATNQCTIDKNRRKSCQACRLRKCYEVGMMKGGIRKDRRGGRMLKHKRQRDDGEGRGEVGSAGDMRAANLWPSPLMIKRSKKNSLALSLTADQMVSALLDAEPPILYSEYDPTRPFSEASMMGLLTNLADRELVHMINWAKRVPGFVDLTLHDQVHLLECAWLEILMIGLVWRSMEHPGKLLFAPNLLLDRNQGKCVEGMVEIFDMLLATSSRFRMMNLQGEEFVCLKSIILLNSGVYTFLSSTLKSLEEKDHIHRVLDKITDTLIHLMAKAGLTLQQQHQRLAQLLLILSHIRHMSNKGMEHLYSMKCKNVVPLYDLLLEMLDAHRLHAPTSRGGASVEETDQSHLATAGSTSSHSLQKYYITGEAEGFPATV
Method in brief: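 In this metabolism-positive format, a 2-hour exposure to alginate-immobilized rat S9 precedes a 24 hour luciferase transactivation readout in VM7Luc4E2 cells. Dosing spans 10 concentrations from 0.002 to 200 uM.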

[15] = CCTE_Harrill_HTTr_CellCount_MCF7: CCTE's Cell Proliferation Assessment for the High-Throughput Transcriptomics (HTTr) Platform, Harrill Lab (AID 2284012; active = hit-call score of the fitted dose curve at least 0.9, where 1 is the maximum;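 note: cells exposed to compound for six hours; intended direction is loss of nuclei count meaning fewer cells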)
Method in brief: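 MCF-7 cells were exposed for 6 h to an eight-point dilution series; Hoechst-labeled nuclei were counted by high content imaging. Curves were fitted bidirectionally against DMSO as negative control and baseline, with signal loss indicating reduced cell count.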

Measured: AC50

CNC(=O)/C=C(\C)OP(=O)(OC)OC
inactive: [1] | [2] | [3] | [4] | [5] | [6] | [7] | [8] | [9] | [10] | [11] | [12] | [13] | [14]

O=C(O)C(F)(F)C(F)(F)C(F)(F)C(F)(F)C(F)(F)C(F)(F)C(F)(F)F
inactive: [3] | [4] | [15]

ClC1C(Cl)C(Cl)C(Cl)C(Cl)C1Cl (stereo not drawn)
inactive: [3] | [4] | [15] | [5] | [8] | [10]
active: [1] 20 µM | [2] 20 µM | [6] 20 µM | [7] 1.62 µM | [9] 1.53 µM | [11] 1.1 µM | [12] 9.69 µM | [13] 1.22 µM

O=S1OCC2C(CO1)C1(Cl)C(Cl)=C(Cl)C2(Cl)C1(Cl)Cl (stereo not drawn)
inactive: [1] | [2] | [3] | [4] | [15] | [5] | [6] | [8] | [9] | [10] | [11] | [12] | [13]
active: [6] 0.269 µM | [7] 223 nM and 58.3 nM | [9] 25.5 µM | [10] 0.102 µM | [11] 0.177 µM | [12] 0.0502 µM | [13] 23.7 µM | [14] 13.8 µM

CNC(=O)Oc1ccccc1OC(C)C
inactive: [3] | [4] | [14]

CNC(=O)Oc1cccc(N=CN(C)C)c1
inactive: [3] | [4] | [15] | [14]

CC1(C)C(C=C(Cl)Cl)C1C(=O)OC(C#N)c1ccc(F)c(Oc2ccccc2)c1 (stereo not drawn)
inactive: [3] | [4] | [15] | [5] | [6] | [7] | [8] | [10]
active: [1] 407 nM and 4.51 µM | [2] 450 nM and 4.51 µM | [5] 0.173 µM | [6] 1.66 µM | [7] 0.574 µM | [9] 210 nM and 1.95 µM | [10] 5.28 µM | [11] 66.4 nM and 796 nM | [12] 20.3 nM and 102 nM | [13] 117 nM and 558 nM

CN1CSC(=S)N(C)C1
inactive: [3] | [4] | [15]

O=S(=O)(O)C(F)(F)C(F)(F)C(F)(F)C(F)(F)C(F)(F)C(F)(F)C(F)(F)C(F)(F)F
inactive: [1] | [2] | [3] | [4] | [15] | [5] | [6] | [7] | [8] | [9] | [10] | [11] | [12] | [13]

O=C1c2ccccc2C(=O)N1SC(Cl)(Cl)Cl
inactive: [1] | [2] | [3] | [4] | [15] | [5] | [6] | [7] | [8] | [9] | [10] | [11] | [12] | [13]
